This is an account of results in PubChem BioAssay AID2284100 (EPA ToxCast).

Activity calls are given as the source filed them. Rule for the calls: active = hit-call score of the fitted dose curve at least 0.9, where 1 is the maximum; inactive = score below 0.9.

Chain of human KDR (VEGFR2) Receptor Tyrosine Kinase, KDR (gene 3791) (P35968 whole entry, looked up): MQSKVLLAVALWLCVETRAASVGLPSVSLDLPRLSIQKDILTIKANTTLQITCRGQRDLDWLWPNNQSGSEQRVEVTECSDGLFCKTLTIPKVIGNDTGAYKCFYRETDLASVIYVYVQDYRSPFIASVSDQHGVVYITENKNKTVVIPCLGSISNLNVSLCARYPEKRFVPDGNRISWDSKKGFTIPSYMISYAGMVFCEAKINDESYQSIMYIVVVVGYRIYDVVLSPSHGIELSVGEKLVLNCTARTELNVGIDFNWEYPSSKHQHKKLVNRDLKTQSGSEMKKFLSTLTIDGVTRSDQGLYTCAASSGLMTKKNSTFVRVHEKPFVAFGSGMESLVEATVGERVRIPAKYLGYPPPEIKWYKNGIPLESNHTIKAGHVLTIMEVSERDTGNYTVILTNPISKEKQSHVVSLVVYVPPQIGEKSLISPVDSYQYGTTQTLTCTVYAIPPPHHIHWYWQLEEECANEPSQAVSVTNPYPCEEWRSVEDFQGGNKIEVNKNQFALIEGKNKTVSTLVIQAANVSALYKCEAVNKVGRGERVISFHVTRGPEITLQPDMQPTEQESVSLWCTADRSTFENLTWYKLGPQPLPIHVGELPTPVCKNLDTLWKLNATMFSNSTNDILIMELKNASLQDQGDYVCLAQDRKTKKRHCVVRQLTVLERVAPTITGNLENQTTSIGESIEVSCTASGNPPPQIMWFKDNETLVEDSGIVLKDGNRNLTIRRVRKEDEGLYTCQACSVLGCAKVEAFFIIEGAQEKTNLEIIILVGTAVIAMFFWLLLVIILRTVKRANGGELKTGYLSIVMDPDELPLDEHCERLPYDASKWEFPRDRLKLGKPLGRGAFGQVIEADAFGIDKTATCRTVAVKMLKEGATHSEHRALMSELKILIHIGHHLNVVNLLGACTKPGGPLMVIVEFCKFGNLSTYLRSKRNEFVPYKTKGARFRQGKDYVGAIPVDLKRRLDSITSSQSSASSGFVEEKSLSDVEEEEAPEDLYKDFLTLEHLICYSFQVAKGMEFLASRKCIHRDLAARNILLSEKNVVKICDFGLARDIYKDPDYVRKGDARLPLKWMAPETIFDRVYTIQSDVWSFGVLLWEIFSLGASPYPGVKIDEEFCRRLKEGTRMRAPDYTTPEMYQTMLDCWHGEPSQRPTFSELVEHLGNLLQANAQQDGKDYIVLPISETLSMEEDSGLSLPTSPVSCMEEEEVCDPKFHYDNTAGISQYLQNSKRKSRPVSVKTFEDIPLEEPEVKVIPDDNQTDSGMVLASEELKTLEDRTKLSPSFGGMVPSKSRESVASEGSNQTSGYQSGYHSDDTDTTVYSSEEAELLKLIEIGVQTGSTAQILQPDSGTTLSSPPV

The experiment addresses human KDR (VEGFR2) Receptor Tyrosine Kinase, KDR (gene 3791) (UniProt P35968). The experiment is described as follows: ERF_FR_ENZ_hKDR: Eurofins (ERF) Enzymatic Radiometric [Km ATP] KinaseProfiler LeadHunter Assay for human KDR (VEGFR2) Receptor Tyrosine Kinase. How it is done:
ERF_FR_ENZ_hKDR is a biochemical, single-readout assay that uses extracted gene-proteins in a cell-free assay. Measurements were taken 1 hour after chemical dosing in a 96-well plate. See KDR (VEGFR2) Human RTK Kinase Enzymatic LANCE Assay [Km ATP], Cerep.ERF_FR_ENZ_hKDR is an assay component calculated from the ERF_FR_ENZ_hKDR assay. It is designed to measure enzyme activity using a type of enzyme reporter as detected by fluorescence intensity with LANCE technology.Data from the assay component ERF_FR_ENZ_hKDR was analyzed at the assay endpoint, ERF_FR_ENZ_hKDR, in the positive analysis fitting direction relative to DMSO as the negative control and baseline of activity. Using a type of enzyme reporter, loss-of-signal activity can be used to understand changes in enzymatic activity as they relate to gene KDR. To generalize the intended target to other relatable targets, this assay endpoint is annotated to the kinase intended target family, where the subfamily is receptor tyrosine kinase.
KDR (h) is incubated with 8 mM MOPS pH 7.0, 0.2 mM EDTA, 0.33 mg/mL myelin basic protein, 10 mM MgAcetate and [gamma-33P]-ATP (specific activity and concentration as required). The reaction is initiated by the addition of the Mg/ATP mix. After incubation for 40 minutes at room temperature, the reaction is stopped by the addition of phosphoric acid to a concentration of 0.5%. […]
A word on the AC50: it is the concentration at which the activity in the assay is half-maximal. As to `O=C(/C=C/c1ccc(O)cc1)CC(=O)/C=C/c1ccc(O)cc1`, the AC50 is 2390 nM (active).
